Most compounds without a hit are left out; they make up all but 3.6% or so of the library.
PI5P4K alpha inh: blocks human PI5P4K alpha kinase activity. PI5P4Kalpha enzyme, ADP-Glo luminescence, 60 min; active compounds read low. max response, %. P48426. AID 652105. actives 1.2% (n = 330,000); active = max response of -50% or lower; inconclusive = between -30% and -50%; inactive = -30% or higher; note: value at the top dose of about 77 µM; % is set by controls: 0 for no effect and ±100 for the full control effect
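Reactions run in 0.038 M HEPES pH 7.4, 0.28 mM EGTA, 0.1% CHAPS and 5% DMSO, with PI5P4Kalpha, substrate, compound and 5 microM ATP final, one hour at room temperature. Readout is ADP-Glo luminescence.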
Rango dissoc inh: inhibitors of RanGTP-induced Rango-importin beta complex dissociation; O95149+P62826; Biochemical FRET Rango-importin beta, RanGTP-induced dissociation; Potency, µM (highest dose often 46.1 µM), inactives show top-dose activity change, negative = inhibition; actives 0.071% (n = 340,000); calls by dose curve; note: potency is the fitted concentration of half-maximal effect; % of control where 0% means no effect; nearly all actives have a fitted effect of over 45% in size
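Recombinant Rango FRET biosensor (EYFP–snurportin 1 IBB–cerulean CFP10) at 0.1 uM premixed with 0.25 uM importin beta in PBS, 1 mM DTT, 0.02% Tween-20, 0.1% BSA. Compound added 5 min; RanGTP-RCC1 (0.6 uM Ran, 2 mM GTP, 0.2 uM RCC1) then triggers release, read at 45 min.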
Rango-impB inh: Rango-importin beta binding inhibition | AID 540263 | actives 0.031% (n = 340,000) | Potency, µM (highest dose often 92.2 µM), without a hit: at the highest dose inhibition of complex formation | Q14974 | Rango CFP/YFP FRET sensor + importin beta, 45 min; calls by dose curve;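 note: potency is the fitted concentration of half-maximal effect; 0% = DMSO wells and 100% = buffer wells lacking importin beta; nearly all actives have a fitted effect of over 15% in size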
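FRET biosensor (snurportin 1 IBB flanked by EYFP and cerulean), 50 nM, with compound 5 min, then 0.125 microM importin beta in PBS, 1 mM DTT, 0.02% Tween-20, 0.1% BSA. CFP/YFP ratio read after 45 min at room temperature; pre-read flags interference.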
PLK1 PBD block: PLK1 (human) polo-box domain binding inhibition | Potency, µM, for inactives: max response, negative = inhibition, hits mostly inhibitors | actives 2.8% (n = 360,000) | Plk1 PBD binding of FITC phosphopeptide, fluorescence polarization | P53350; note: potency is the fitted concentration of half-maximal effect; series mostly up to about 57 µM; % is set by controls: 0 for no effect and ±100 for the full control effect; nearly all actives have a fitted effect of over 65% in size
Target sequence (P53350 whole entry, looked up, the tested form may be a part): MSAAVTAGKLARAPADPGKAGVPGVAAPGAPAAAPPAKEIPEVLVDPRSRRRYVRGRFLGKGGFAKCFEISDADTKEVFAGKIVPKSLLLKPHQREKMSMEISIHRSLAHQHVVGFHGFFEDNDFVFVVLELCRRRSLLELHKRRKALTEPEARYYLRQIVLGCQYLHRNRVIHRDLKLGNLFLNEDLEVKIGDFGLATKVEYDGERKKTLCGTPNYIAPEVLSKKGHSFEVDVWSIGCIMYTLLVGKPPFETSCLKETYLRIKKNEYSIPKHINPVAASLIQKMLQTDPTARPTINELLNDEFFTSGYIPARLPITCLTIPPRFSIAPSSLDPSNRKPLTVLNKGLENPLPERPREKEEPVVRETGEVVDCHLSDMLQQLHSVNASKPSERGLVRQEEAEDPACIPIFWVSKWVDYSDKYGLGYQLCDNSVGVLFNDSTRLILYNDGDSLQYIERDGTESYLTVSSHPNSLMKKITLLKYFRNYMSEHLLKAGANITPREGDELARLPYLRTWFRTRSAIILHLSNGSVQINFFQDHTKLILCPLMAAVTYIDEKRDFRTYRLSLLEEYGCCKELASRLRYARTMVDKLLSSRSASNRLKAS
VDR inh: blocks the human vitamin D receptor. Potency, µM, inactives show max response, negative = inhibition, usual class: inhibitors. P11473. VDR-SRC2-3 peptide fluorescence polarization, 2 h. actives 0.93% (n = 400,000). AID 504847; note: potency is the fitted concentration of half-maximal effect; % is set by controls: 0 for no effect and ±100 for the full control effect
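FP read-out; VDR + SRC2-3 coactivator peptide; 23 nl compound by pintool; 2 h RT incubation; reagents held at 4 deg C, protected from light.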
KAT2A inh: blocks human GCN5L2 histone acetyltransferase; Q92830; GCN5L2 HAT assay, ThioGlo1 CoA-SH fluorescence; Potency, µM (top dose mostly 58.9 µM), for inactives: at the highest dose activity change, negative = inhibition, usual class: inhibitors; actives 0.21% (n = 390,000); note: potency is the fitted concentration of half-maximal effect; % is set by controls: 0 for no effect and ±100 for the full control effect
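Preincubate 20nM GCN5L2 with compound 15 min, RT → add 50uM ThioGlo1 + 75uM H3(1-25) + 70uM acetyl-CoA → read fluorescence 0 and 20 min. Primary qHTS; fluorescent artifacts likely.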
* = called active by the depositor; ? = inconclusive; nt = no result given. Unless noted, calls come from the whole dose curve; as a rule, active = well fitted curve in the direction sought with a large enough effect; inconclusive = small, poorly fitted or top-dose-only effect, or another doubt; inactive = no such curve, though single readings can be large; an effect the other way counts as inactive or inconclusive.

SMILES | PI5P4K alpha inh | Rango dissoc inh | Rango-impB inh | PLK1 PBD block | VDR inh | KAT2A inh
O=C(O)Cc1sc(-c2ccc(Cl)cc2)nc1-c1ccccc1 | -28.4 | 11.6% | 4.1% | 23.8µM* | ? | -8.9%
COc1ccc(N(C(=O)/C=C\C(=O)Nc2ccc(Cl)cc2)C(C(=O)NCc2ccco2)c2ccc(C)cc2)cc1 (stereo not drawn) | nt | nt | nt | nt | 11.5% | -12.0%
CCOC(=O)c1c(N2C(=O)Nc3ccccc3N2O)n[nH]c1-c1cccc(OC)c1 | -51.9* | 1.7% | 2.3% | -5.2% | 3.5% | 1.4%
CCc1ccccc1NC(=O)CN1C(=O)c2cccnc2Oc2ccc(Cl)cc21 | nt | nt | nt | nt | 1.7% | -15.8%
CC(CC1C(C#N)=C(N)SC(N)=C1C#N)c1ccccc1 (stereo not drawn) | -66.6* | ? | ? | -15.6% | ? | -4.3%
CCN(CC)C(=O)C1=C(C)Nc2nc3ccccc3n2C1c1ccc(Br)cc1 (stereo not drawn) | nt | nt | nt | nt | -5.0% | 2.1%
C=C1C(=O)O[C@@H]2[C@H]1CC[C@H](C)[C@]1(O)CCC(=O)[C@@]21C | -0.1 | 7.2% | 4.8% | 0.6% | 3.5% | -7.4%
Cc1ccc(S(=O)(=O)NN2C(=O)/C(=C/c3cccs3)SC2=S)cc1 | -59.3* | 4.3% | ? | ? | -15.4% | -26.1%
CCCN(CCC)C(=O)Cn1c(=O)n(-c2ccc(CC)cc2)c(=O)c2c3c(sc21)CCC3 | nt | nt | nt | nt | 16.9% | -0.2%
Cc1cc(N2C(=O)C=CC2=O)c([N+](=O)[O-])cc1C | -56.4* | -7.4% | -1.4% | 5.97µM* | 31.6µM* | 20µM*
O=C(O)c1cc(N=Nc2ccc(-c3ccc(N=Nc4ccc(O)c(C(=O)O)c4)cc3)cc2)ccc1O | nt | nt | nt | nt | 12.6µM* | 3.16µM*
CCc1ccc(NC(=O)Nc2cc(C(=O)O)ccc2N2CC3CC(C2)c2cccc(=O)n2C3)cc1 (stereo not drawn) | 0.0 | 28.3% | -2.4% | -14.3% | -11.5% | -6.6%
Cc1ccc(S(=O)(=O)N2[C@@H](c3ccc(Br)cc3)C(C(=O)O)=CC[C@H]2c2ccc(Cl)cc2)cc1 | -5.6 | 12.8% | 1.1% | 26.7µM* | -25.7% | ?
[O-]/[N+](=C\c1ccccc1)c1ccccc1 | 0.6 | -4.8% | 0.6% | -12.1% | -15.2% | -8.1%
CC/C=C1/N=C2C(=O)N(C)C(=O)N=C2N(C)N1 | nt | nt | nt | nt | -12.6% | nt
CC(=O)c1cccc(N2C(=NC(=O)COc3ccccc3)SC3CS(=O)(=O)CC32)c1 (stereo not drawn) | -23.4 | 22.8% | 2.4% | 23.8µM* | ? | 0.3%
Cc1cc(=S)[nH]c2ccccc12 | 2.2 | -3.2% | 3.0% | ? | 3.7% | 5.5%
COc1cn(CC(=O)Nc2ccc(F)cc2)c(CN2CCCCC2)cc1=O | nt | nt | nt | nt | 17.4% | 1.6%
CC(C)Cc1nn2c(=O)cc(COc3ccc(NC(=O)c4ccco4)cc3)nc2s1 | 1.2 | 0.0% | 0.5% | -8.0% | 1.8% | 2.2%
Cc1cc(NC(=O)CN(C)S(=O)(=O)c2ccc3c(c2)CCC(=O)N3)ccc1Br | nt | nt | nt | nt | -14.9% | -7.2%
Cc1ccccc1-c1cc(C(=O)N2CCCC2)c2ccccc2n1 | -57.8* | ? | -0.7% | -25.4% | ? | -0.4%
O=C(NC(NC(=S)Nc1ccccc1Cl)C(Cl)(Cl)Cl)c1cccc(Cl)c1 (stereo not drawn) | -9.5 | 8.5% | 1.2% | ? | -7.6% | -0.3%
CCn1c2ccccc2c2cc(NC(=O)C(=O)N3CCOCC3)ccc21 | -5.5 | 6.0% | 7.8% | 21.2µM* | -9.9% | 1.4%
CCC(c1nnnn1Cc1ccco1)N(Cc1cc2cc(C)cc(C)c2[nH]c1=O)CC1CCCO1 (stereo not drawn) | ? | 12.7% | ? | 3.36µM* | -13.0% | -22.0%
CCC(=O)Nc1ccccc1Oc1ccccc1 | -1.7 | 11.3% | 1.6% | 23.8µM* | -23.0% | -1.1%
SMILES | PI5P4K alpha inh | Rango dissoc inh | Rango-impB inh | PLK1 PBD block | VDR inh | KAT2A inh
COC(=O)CC1C(=O)NCCN1C(=O)c1ccc2oc(C(C)C)nc2c1 (stereo not drawn) | 0.7 | -16.3% | -1.4% | 29.9µM* | ? | -5.4%
O=C(COc1ccc(/C=N/NC(=O)c2ccccc2O)cc1)Nc1ccc([N+](=O)[O-])cc1 | 0.3 | 7.6% | 1.9% | 21.2µM* | -23.3% | -4.1%
O=C(O)CCn1nnc(-c2ccccc2)n1 | -14.4 | 0.8% | 3.5% | 21.2µM* | -26.8% | -2.0%
Cc1ccc(S(=O)(=O)N2[C@@H](c3ccc(F)cc3)C(C(=O)O)=CC[C@H]2c2ccc(Cl)cc2)cc1 | -12.1 | 7.9% | -0.8% | ? | -9.3% | -5.4%
COc1ccc(NC(=O)c2cccc(N3C(=O)NC4CC3(C)Oc3ccccc34)c2)cc1 (stereo not drawn) | 1.3 | 0.9% | 2.1% | -7.9% | 4.2% | 0.9%
CCOc1ccccc1Nc1ccc2cc(S(=O)(=O)N3CCCCC3)ccc2n1 | nt | nt | nt | nt | 8.9% | -8.3%
Oc1ccccc1C(=S)N1CCN(c2cccc(Cl)c2)CC1 | -15.7 | 23.3% | -2.1% | 11.9µM* | 89.1µM* | -18.0%
COc1ccccc1OCC(=O)Nc1ccc(C(=O)Nc2ccccc2C(=O)O)cc1 | ? | nt | nt | -6.7% | nt | nt
COc1ccccc1Cc1nnc(NC(=O)C2CCN(C(=O)c3ccco3)CC2)s1 | -25.9 | -5.8% | 3.7% | 26.7µM* | ? | -12.9%
CC1=C(c2ccc(C(C)C)cc2)S(=O)(=O)N=C1N1CCN(C(=O)c2ccco2)CC1 | -5.7 | -3.8% | 2.7% | 26.7µM* | ? | 0.3%
CC(C)Cn1c(=O)c2sccc2n2c(CCCC(=O)Nc3ccc(Cl)cc3)nnc12 | nt | nt | nt | nt | 8.2% | 1.5%
O=C1NN=C(CSc2n[nH]c(=S)s2)CS1 | -55.4* | 9.5% | 0.9% | ? | -20.8% | ?
N#CC1=C(N)Oc2n[nH]c(-c3cccs3)c2C1c1ccccc1C(=O)O (stereo not drawn) | -5.7 | 14.5% | -1.1% | -11.5% | -12.0% | -6.2%
Cc1ccc(S(=O)(=O)N(CC(=O)NCc2ccncc2)C2CCCCC2)cc1 | ? | 11.2% | -1.4% | 2.67µM* | ? | -1.7%

Screening results from PubChem BioAssay.
